Screening data deposited in PubChem BioAssay by several laboratories.
The list is not random: actives were taken first. Their share in the collection is about 3.5%.
TRAIL sens C8: viability loss with TRAIL in NB7+C8 cells, primary screen, TRAIL sensitizer project, cell-based, ATPlite luminescence; inhibition (viability loss, TRAIL sensitization), % at 10 µM; 360,000 tested, 1% active; AID 624354, 2012;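 active = compounds causing at least 50% loss of cell viability in the single-dose screen, relative to plate controls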
Platelet DG rel: inhibitors of platelet dense granule secretion, primary screen, cell-based, MLPCN, human platelets. 300,000 tested, 0.22% active. human platelet-rich plasma, SFLLRN dense granule ATP release, luminescence. inhibition, %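 (compounds screened at 7.5 µM in platelet-rich plasma)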. AID 1663, 2009;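 active = mean replicate score, as percent of positive control, at or above 50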
HSP90 refold inh: HSP90 inhibitors, primary screen, cell lysate, luminescence. Heat shock protein HSP 90 (rabbit reticulocyte lysate; luciferase refolding). Rabbit reticulocyte lysate, luciferase refolding luminescence, 3 h. inhibition, % at 5.6 µM. 290,000 tested, 0.91% active;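 active = inhibition above the screen-wide mean plus 3 SD, computed separately per campaign, cut at about 16% in these data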;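 also: 0% = DMSO wells and 100% = 60 µM geldanamycin wells; inhibitors lower the luminescence because luciferase stays unfolded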
PPC-1+TRAIL kill: compounds killing PPC-1 cancer cells with TRAIL present, primary screen, TRAIL potentiator project, ATPLite luminescence, uHTS | PPC-1 cells + TRAIL, ATPLite viability luminescence | 220,000 tested, 0.41% active | cell killing (% activity), % at 4 µM or 5 µM;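 active = cell killing above 50% in the first pass at 4 µM, then a duplicate retest at 5 µM averaging 50% or more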;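 also: plate controls were cells with TRAIL plus DMSO for no effect and medium-only wells lacking cells for full effect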
TROY signal inh: inhibitors of TROY-driven NF-kB signaling, primary screen, Q293 LMP1-TROYcd cells, NF-kB luciferase, uHTS; Q293 LMP1-TROYcd NF-kB luciferase reporter, 4 h; inhibition, % at 10 µM; 360,000 tested, 0.98% active;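 active = compounds whose plate-normalised and pattern-corrected inhibition of the luciferase reporter signal at the single screening dose is 50% or more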
TWEAK Fn14 block: inhibitors of TWEAK-Fn14 signaling, primary screen, luciferase reporter cells, uHTS. TWEAK-stimulated Fn14 reporter cells, luciferase luminescence, 8 h. inhibition, % at 10 µM. 360,000 tested, 2% active; in the data active = inhibition above about 50%
Active calls of the source: *; x = not tested or not shown; ! = not confirmed by another sample.

SMILES | TRAIL sens C8 | Platelet DG rel | HSP90 refold inh | PPC-1+TRAIL kill | TROY signal inh | TWEAK Fn14 block
COc1ccc(C(=O)N2CCc3ccccc32)cc1S(=O)(=O)N1CCOCC1 | 14.2 | x | x | x | 2.1 | 4.0
C#Cc1ccc([C@@H]2C=C(C(=O)O)O[C@H](OCc3ccc(CO)cc3)C2)cc1 | 9.7 | -1.4 | 16.4* | -3.1 | -10.3 | 5.4
O=C(O)c1ccc(NC(CSCc2ccc(F)cc2)C(=O)O)c([N+](=O)[O-])c1 (centres undefined) | -10.6 | -3.0 | 6.8 | -17.6 | -0.2 | 9.7
Cc1[nH]c(=O)[nH]c(=O)c1/C=N/NC(=O)[C@H](C)N | -20.5 | -1.2 | 2.4 | 10.3 | -7.5 | -3.8
Cc1nc(SCC(=O)O)c2oc3ccccc3c2n1 | 2.7 | 1.0 | 2.6 | -6.0 | -12.7 | -5.2
Cc1ccc(C2CC(c3cccs3)=NN2C(=O)CCl)cc1 (centres undefined) | 77.4* | -0.2 | 2.8 | x | -46.0 | 65.3*
CCN(CCNCC(O)COc1ccccc1C(C)C)c1cccc(C)c1 (centres undefined) | -18.0 | -0.2 | -0.6 | x | 3.2 | -3.4
COc1ccc(C)cc1NC(=O)CNC(=O)[C@@H]1Cc2ccccc2CN1 | -5.0 | -8.9 | 7.3 | x | -1.3 | 10.8
Cc1cc(C(=O)N/N=C/c2ccc3c(c2)OCO3)c(C)o1 | 32.0 | 12.2 | 2.0 | 34.4 | -48.2 | -39.3
CCN(CC)S(=O)(=O)c1cc(NC(=O)CSc2nc3c(cc2C#N)C(=O)CC(C)(C)C3)ccc1C | 23.5 | -40.1 | -0.2 | 18.9 | 45.9 | 55.4*
CCCn1cnc2cc(NCc3cccc(OC)c3)ccc21 | 14.3 | -5.0 | -2.9 | -7.6 | 65.8* | 73.1*
CCCCCc1nc2sc3c(c2c(=O)n1NC(=O)c1ccc([N+](=O)[O-])cc1)CC(C)(C)OC3 | 15.2 | 15.0 | 1.3 | 22.5 | 48.2 | 70.2*
COc1cc(C(=O)Nc2ccc(-c3nc4cc(C)ccc4o3)c(O)c2)cc(OC)c1OC | 2.7 | -4.0 | 0.3 | -8.1 | 2.3 | 51.7*
COc1cc(Nc2ccccn2)cc(C(=O)Nc2cccc(C(F)(F)F)c2)c1 | 32.8 | 2.2 | x | -1.9 | 16.7 | 50.1*!
O=C(COc1ccc2ccccc2c1)NNC(=O)Cc1ccccc1 | -6.2 | -4.3 | 3.4 | -3.5 | -5.1 | 15.3
COC(=O)[C@@]1(Sc2ccc(OC)cc2)CC(=O)N[C@@H]1c1ccccc1 | 2.6 | x | x | x | 5.0 | 1.5
CC(=O)c1cccc(NC(=O)CSc2nc(N3CCCCC3)nc(N3CCCCC3)n2)c1 | -9.4 | -8.9 | 2.6 | 4.7 | 56.7* | 54.3*
CC(Nc1nc(-c2ccc(F)cc2)cs1)c1nc2cc(Cl)c(N3CCCCC3)cc2n1CCCO (centres undefined) | 14.9 | -2.4 | x | x | -8.4 | -5.1
CC(C)=CCC/C(C)=C/CNC(=O)C[C@H]1C[C@H](C(=O)N2CCOCC2)[C@@]2(C)c3[nH]c4ccc(Cl)cc4c3CCN2C1=O | 14.3 | x | x | x | 50.8* | 50.7*
COc1ccc(/C=C/C(=O)NNC(=O)C(C)Oc2ccccc2F)cc1OC (centres undefined) | -4.7 | x | x | x | 13.8 | 3.6
CC1(Cc2ccc(Cl)cc2)C(=O)Nc2ccc(-c3ccc(F)c(Cl)c3)cc21 (centres undefined) | -7.9 | x | x | x | -0.6 | 2.7
COc1cc(NS(C)(=O)=O)ccc1Nc1c2ccccc2nc2ccccc12 | 6.1 | x | x | x | -86.5 | -213.3
CCCCOC(=O)c1ccc(NC(=S)N2CCN(c3ncc4c(=O)c(C(=O)O)cn(CC)c4n3)CC2)cc1 | 34.5 | 15.9 | -3.8 | -1.4 | 26.8 | 63.2*
CC(=O)Nc1nc2ccccc2n1CCOc1ccccc1 | 52.4* | -1.7 | 7.4 | 42.1 | -1.8 | -8.9
Cn1cc(S(=O)(=O)N2CCCC2)cc1C(=O)NCc1ccccc1 | -4.6 | 0.6 | -2.8 | x | 18.0 | -1.7
SMILES | TRAIL sens C8 | Platelet DG rel | HSP90 refold inh | PPC-1+TRAIL kill | TROY signal inh | TWEAK Fn14 block
Cc1cc(F)ccc1NC(=O)Cn1c(C)csc1=O | -9.0 | x | x | x | 9.1 | -7.9
Cc1cc(OCC(=O)OCC(=O)c2c(N)n(C)c(=O)n(C)c2=O)ccc1Cl | -2.4 | x | x | x | 15.2 | 86.1*
Cn1c(/C=C/c2ccc(Cl)cc2)c([N+](=O)[O-])c(=O)n(C)c1=O | 1.8 | x | 6.9 | x | 4.0 | 56.4*
Cc1ccc(Nc2nc(N)c3ccccc3n2)cc1Cl | 68.8* | 52.1* | 7.5 | x | 16.2 | 68.0*
Cc1ccc(/C=N/Nc2nc(Cl)c(Cl)cc2Cl)s1 | -1.4 | -0.4 | -1.2 | 6.8 | -66.1 | -10.4
CC(NC(=O)CSc1nnc(CC(=O)Nc2ccc(Cl)c(Cl)c2)n1C)c1ccccc1 (centres undefined) | -10.9 | 2.0 | -0.5 | 9.6 | -8.0 | 11.5
COc1ccc(C(=O)CSc2ccc(-c3ccccc3)nn2)cc1 | -3.5 | -2.6 | 3.9 | 6.7 | 3.8 | -15.7
N#Cc1c(-c2ccccc2)nc(-c2ccccc2)nc1N1CCOCC1 | -6.1 | 0.4 | -1.5 | 19.4 | x | 79.1*
CCN(Cc1ccccc1)C(=O)C1CCN(C(=O)Nc2ccccc2)CC1 | 13.6 | -6.5 | 2.0 | x | 2.0 | -5.9
COc1cc2c(cc1OC)-c1cc(Nc3ccc4c(c3)OCCO4)nc(=O)n1CC2 | -1.2 | 50.7* | 13.0 | 34.5 | 78.5* | 85.7*
O=S(=O)(c1ccc(Cl)cc1)c1snnc1-c1ccccc1 | 23.9 | -1.3 | -2.3 | 7.6 | 49.1 | 88.5*
C=CCn1c(-c2ccc(S(=O)(=O)N3CCOCC3)cc2)csc1=Nc1ccccc1 | 13.3 | 1.4 | 0.0 | 4.4 | 19.5 | 23.7
O=C(COc1ccccc1Cl)Nc1ccc(Cl)cn1 | 50.3* | 1.0 | -0.8 | 38.4 | -57.8 | 2.2
CCc1nc2c(OCC(=O)c3ccc(Cl)cc3Cl)cccn2c1N(C)C(=O)COc1ccccc1 | -10.7 | x | x | x | -2.2 | -9.8
CCOc1ccccc1NC(=O)COC(=O)c1c[nH]c2ccccc12 | 32.2 | x | x | x | 14.4 | -12.7
COc1ccc(CNc2ccc(N3CCOCC3)cc2)cc1 | -6.2 | -0.3 | -6.8 | x | 12.7 | -7.5
CS(=O)(=O)Nc1cccc(NC(=O)C2Cc3c(-c4cccc(F)c4)ccnc3O2)c1 (centres undefined) | 69.7* | x | x | x | 25.1 | -19.6
Cc1ccc2nc(-c3ccccc3)c(Cc3ccsc3)n2c1 | 26.1 | x | x | x | -30.0 | 4.5
CCN(CC)c1ccc2c(C)c(Cl)c(=O)oc2c1 | -3.9 | -1.8 | -3.2 | 18.3 | -38.1 | -16.9
O=C(Nc1ccc(S(=O)(=O)N2CCCCC2)cc1)C1CC(=O)N(Cc2ccccc2)C1 (centres undefined) | -9.2 | 2.6 | x | x | 3.4 | 9.6
O=C(O)C1C(c2ccccc2)=C1c1ccc(Br)cc1 (centres undefined) | -7.5 | x | x | x | -7.8 | 6.0
